# Structures can show the parent of a compound that is named as a salt.
# Test system: MARIMO
# Assay: cell viability relative to vehicle control; higher = less cytotoxic
# Settings: 10 µM; SRSF2 genotype: SRSF2 P95H/wt
# In short: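 Each screen used CRISPR-edited mutant and wild-type clones from four leukaemia lines. Compounds were acoustically dispensed at a single 10 µM dose, and CellTiter-Glo luminescence was read after 48 h with the supernatant first removed. Viability was analysed in Genedata Screener and given as percent of the on-plate vehicle control.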
row,Compound,cell viability
1,CCc1c(O)cc(O)c(C(=O)c2ccc(OCCN3CCOCC3)c(OC)c2)c1CC(=O)N(CCOC)CCOC,29.3%
2,O=C(NCCS(=O)(=O)c1ccc(C(F)(F)F)cn1)c1ccc(Cl)cc1,91.2%
3,Clc1ccc2c(c1)CCc1cccnc1C2=C1CCNCC1 [Desloratadine],80.7%
4,Cc1ccc(C(=O)O)c(O)c1 [4-Methylsalicylic acid],108%
5,CCC(=O)Nc1cccc(Oc2nc(Nc3ccc(N4CCN(C)CC4)cc3OC)ncc2Cl)c1,70.3%
6,CN(N=O)C(=O)NC1C(O)OC(CO)C(O)C1O (stereo not given) [Streptozotocin (STZ)],98.3%
7,C=CS(=O)(=O)NC1CCN(C(=O)CNc2cc(I)c(Cl)cc2OC)CC1 [K-Ras(G12C) inhibitor 9],36.4%
8,CCCc1nn(C)c2c(=O)[nH]c(-c3cc(S(=O)(=O)N4CCN(C)CC4)ccc3OCC)nc12 [Sildenafil citrate],106%
9,CNC(=O)Nc1ccc(-c2nc(N3CC4CCC(C3)O4)c3cnn(C4CCC5(CC4)OCCO5)c3n2)cc1,57.6%
10,CO/N=C(\C(=O)N[C@@H]1C(=O)N2C(C(=O)O)=C(CSc3nc(C)c(CC(=O)O)s3)CS[C@H]12)c1csc(N)n1 [Cefodizime Sodium],100%
11,COC(=O)C1=C(C)NC(C)=C(C(=O)OCCN2CCN(C(c3ccccc3)c3ccccc3)CC2)C1c1cccc([N+](=O)[O-])c1 (stereo not given) [Manidipine (Manyper)],60.2%
12,Cc1cccc(CC(=O)N2CCc3c2ccc(-c2cn(C)c4ncnc(N)c24)c3F)n1,74.5%
13,CNC1CCCN(c2c(F)cc3c(=O)c(C(=O)O)cn(C4CC4)c3c2OC)C1 (stereo not given) [Balofloxacin],107%
14,Cc1ccc(S(=O)(=O)NC(=O)NN2CC3CCCC3C2)cc1 (stereo not given) [Gliclazide (Diamicron)],106%
15,CN1CC2c3ccccc3Oc3ccc(Cl)cc3C2C1 (stereo not given) [Asenapine maleate],63%
16,CC[C@H]1OC(=O)[C@H](C)[C@@H](O[C@H]2C[C@@](C)(OC)[C@@H](O)[C@H](C)O2)[C@H](C)[C@@H](O[C@@H]2O[C@H](C)C[C@H](N(C)C)[C@H]2O)[C@](C)(O)C[C@@H](C)/C(=N\OCOCCOC)[C@H](C)[C@@H](O)[C@]1(C)O [Roxithromycin (Roxl-150)],103%
17,CC(C)c1nc(CN(C)C(=O)N[C@H](C(=O)N[C@@H](Cc2ccccc2)C[C@H](O)[C@H](Cc2ccccc2)NC(=O)OCc2cncs2)C(C)C)cs1 [Ritonavir],81.9%
18,Nc1nccc(Oc2ccc3c(C(=O)Nc4cccc(C(F)(F)F)c4)cccc3c2)n1,109%
19,N[C@@H](Cc1c[nH]c2ccc(O)cc12)C(=O)O [5-hydroxytryptophan (5-HTP)],99.8%
20,CCCOc1ccc2c(c1)CC[C@@H]1[C@@H]2CC[C@]2(C)[C@@H](OC)CC[C@@H]12 [Promestriene],76.6%

row,Compound,cell viability
1,CCOCCn1c(N2CCCN(C)CC2)nc2ccccc21 [Emedastine],101%
2,COc1cc2c(c(OC)c1OC)-c1c(cc3c(c1OC)OCO3)C[C@H](C)[C@](C)(O)[C@H]2OC(=O)c1ccccc1 [Schisantherin A],89.3%
3,COc1ccc2c(c1O)-c1c(O)c(OC)cc3c1[C@H](C2)[N+](C)(C)CC3 [Magnoflorine],98%
4,NCc1c[nH]c(=S)n1[C@H]1CCc2c(F)cc(F)cc2C1 [Nepicastat hydrochloride],92.2%
5,CC(=O)Nc1ccc(OC(=O)c2ccccc2OC(C)=O)cc1 [Benorylate],104%
6,CCC(=O)NC[C@@H]1C[C@H]1c1cccc2c1CCO2 [Tasimelteon],92.1%
7,COc1ncnc(NS(=O)(=O)c2ccc(N)cc2)c1OC [Sulfadoxine (Sulphadoxine)],104%
8,N[C@@H](Cc1cc(I)c(Oc2cc(I)c(O)c(I)c2)c(I)c1)C(=O)O [Levothyroxine sodium],102%
9,C=C(C)[C@@H]1CC[C@]2(C(=O)O)CC[C@]3(C)[C@H](CC[C@@H]4[C@@]5(C)CC[C@H](O)[C@@](C)(CO)[C@@H]5CC[C@]43C)[C@@H]12 [23-Hydroxybetulinic acid],96.6%
10,C[C@]12C=CC(=O)C=C1CC[C@H]1[C@@H]3C[C@@H](O)[C@](O)(C(=O)CO)[C@@]3(C)C[C@H](O)[C@@]12F [Triamcinolone (Aristocort)],100%
11,O=C(O)C1=CO[C@@H](O[C@@H]2O[C@H](CO)[C@@H](O)[C@H](O)[C@H]2O)[C@H]2[C@@H]1C=C[C@]2(O)CO [Monotropein],101%
12,Cn1ncc(Cl)c1-c1cc(C(=O)N[C@H](CN)Cc2cccc(F)c2)sc1Cl,67.5%
13,Cc1ccc(OCC(O)C(C)NC(C)C)c2c1CCC2 (stereo not given),104%
14,CN1CCCN(C(=O)c2cccc(-c3ccc(/C=C4/C(=O)Nc5ccc(Cl)cc54)o3)c2)CC1,0.26%
15,O=S(=O)(c1ccccc1)c1cnc2c(N3CCNCC3)cccc2c1,95%
16,CCn1c2ccccc2c2cc(Nc3ccnc(NCCCN4CCOCC4)n3)ccc21,19.1%
17,Cc1cn(-c2cc(NC(=O)c3ccc(C)c(Nc4nccc(-c5cnccn5)n4)c3)cc(C(F)(F)F)c2)cn1 [Radotinib],107%
18,CCCOc1ccc2[nH]c(NC(=O)OC)nc2c1 [Oxibendazole],6.59%
19,COCC1=C(C(=O)OC(C)OC(=O)OC(C)C)N2C(=O)[C@@H](NC(=O)/C(=N\OC)c3csc(N)n3)[C@H]2SC1 (stereo not given in full) [Cefpodoxime proxetil],91.9%
20,Oc1c(F)cc(-c2cnccc2-c2ccc(N3CCOCC3)cc2)cc1F,97.5%

# From the supplement of paper PMC10981050
